Rab9 prom act: Rab9 promoter activation | Huh7 Rab9 promoter-luciferase reporter, luminescence, 24 h | Potency, µM (top dose mostly 9.22 µM), actives largely listed as activators | 320,000 tested, 2.8% active; further: nearly all actives have a fitted effect of over 60% in size
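Stable Rab9-luc Huh7, 1500 cells/well, 2 h settle; cmpd in DMSO, 24 h, 37 °C/5% CO2; luciferase reagent 10 min RT; luminescence.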
FLuc modulator: firefly luciferase modulation, counter-screen for miR-21 project; P08659; Potency, µM (series often up to 57.5 µM), usual class: inhibitors; 360,000 tested, 6.9% active; purified FLuc, Km substrates, luminescence inhibition; further: nearly all actives have a fitted effect of over 55% in size
Target sequence (P08659 whole entry, looked up): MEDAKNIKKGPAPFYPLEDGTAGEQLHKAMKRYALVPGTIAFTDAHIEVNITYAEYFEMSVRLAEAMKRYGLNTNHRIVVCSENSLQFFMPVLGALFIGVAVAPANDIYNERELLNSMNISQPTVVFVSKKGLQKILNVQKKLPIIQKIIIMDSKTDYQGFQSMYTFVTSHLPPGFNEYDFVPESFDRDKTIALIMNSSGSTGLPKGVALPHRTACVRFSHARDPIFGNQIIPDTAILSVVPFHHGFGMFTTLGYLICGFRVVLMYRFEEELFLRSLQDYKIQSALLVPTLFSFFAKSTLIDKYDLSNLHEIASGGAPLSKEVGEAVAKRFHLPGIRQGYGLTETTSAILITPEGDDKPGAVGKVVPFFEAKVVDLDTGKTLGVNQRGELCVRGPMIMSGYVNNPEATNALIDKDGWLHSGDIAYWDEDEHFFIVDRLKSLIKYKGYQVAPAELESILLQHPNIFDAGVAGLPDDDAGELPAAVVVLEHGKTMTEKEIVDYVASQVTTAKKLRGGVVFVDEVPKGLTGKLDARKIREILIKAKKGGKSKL
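Purified P. pyralis luciferase (10nM final) with 10uM D-luciferin and 10uM ATP (Km levels) in 50mM Tris acetate pH 7.5, 10mM Mg acetate, 0.01% Tween-20, 0.05% BSA; qHTS 6-point titration, ~60 µM downward; luminescence read.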
ELG1 genotoxic: induces genotoxicity in HEK293T cells with luciferase-tagged ELG1; HEK293T ELG1-luciferase reporter, luminescence, 16 h; Potency, µM (highest dose often 46 µM), actives largely listed as activators; 330,000 tested, 1.3% active; AID 504466; further: nearly all actives have a fitted effect of over 60% in size
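Step 1: seed 2,000 HEK293T ELG1-luciferase cells per well. Step 2: add compound or DMSO, incubate 16 hr at 37 °C. Step 3: ONE-Glo, 30 min at room temperature, read luminescence.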
KinaseGlo FLuc: blocks Kinase-Glo luciferase, a counter-screen artifact. Q27757. AID 1379. Potency, µM (titrated, usually from 38.3 µM), most hits filed as inhibitors. Kinase-Glo luciferase, ATP luminescence, 8 min. 200,000 tested, 0.28% active; further: nearly all actives have a fitted effect of over 60% in size
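Substrate mix (final 50 mM imidazole pH 7.2, 50 mM KCl, 7 mM MgCl2, 10 uM ATP, 0.01% Tween 20, 0.05% BSA) plus pin-tool compound, then Kinase-Glo detection mix; 8 min ambient, luminescence read.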
SMN2 splice enh: increases expression of the SMN2 splice variant; AID 1458; 210,000 tested, 2.8% active; Potency, µM (titrated, usually from 46.1 µM), most hits filed as activators; HEK293 SMN2-luciferase splicing reporter, luminescence, 30-36 h; further: nearly all actives have a fitted effect of over 55% in size
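HEK293 cells carry an SMN2 […]–luciferase reporter in which exon 7 inclusion puts luciferase in frame. Cells were plated 10-12 h before compound addition, then incubated 30-36 h at 37C. ONE-Glo luminescence was read; sodium butyrate at 4.5 mM final served as control.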
NPC1 promoter act: activates the NPC1 promoter. Huh7 NPC1 promoter luciferase reporter, 24 h. 320,000 tested, 2.4% active. Potency, µM (highest dose often 9.22 µM), most hits filed as activators. AID 485313; further: nearly all actives have a fitted effect of over 60% in size
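Compounds in DMSO were transferred onto Huh7 NPC1-luciferase reporter cells pre-incubated 2 h; after 24 h at 37 °C, Amplite reagent was dispensed and luminescence recorded 10 min later.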
Large screens that a line does not name were inactive. Most compounds without a hit are left out; they make up all but 7.4% or so of the library. The call rests on the fitted dose curve; in most records, active means well fitted curve in the direction sought with a large enough effect; inconclusive means small, poorly fitted or top-dose-only effect, or another doubt; inactive means no such curve, though single readings can be large; an effect the other way counts as inactive or inconclusive.

COc1ccc(C(=O)Nc2cccc(OC)c2)cc1	Rab9 prom act 1.3µM, FLuc modulator 6.7µM, ELG1 genotoxic 2.3µM, KinaseGlo FLuc 7.9µM, SMN2 splice enh 2.8µM, NPC1 promoter act 2µM
O=C(NC(=S)Nc1cccc(O)c1)c1ccco1	Rab9 prom act inconclusive, FLuc modulator 11µM, ELG1 genotoxic inconclusive, NPC1 promoter act inconclusive (no result: KinaseGlo FLuc, SMN2 splice enh)
COc1cc(OC)c(NS(=O)(=O)c2c(C)nc3sc(C)cn3c2=O)cc1Cl	none (no result: Rab9 prom act, ELG1 genotoxic, KinaseGlo FLuc, SMN2 splice enh, NPC1 promoter act)
COc1ccc(-c2nc(SCC(=O)c3ccc(OC)c(Br)c3)n[nH]2)cc1	none (no result: Rab9 prom act, ELG1 genotoxic, KinaseGlo FLuc, SMN2 splice enh, NPC1 promoter act)
O=C1N=C(N2CCCCC2)S/C1=C\c1ccc(Br)cc1	FLuc modulator inconclusive (no result: KinaseGlo FLuc, SMN2 splice enh)
Cc1cc(F)ccc1NC(=O)Cn1cc(S(=O)(=O)NC(C)C)c(S(=O)(=O)NC(C)C)c1	none (no result: Rab9 prom act, ELG1 genotoxic, KinaseGlo FLuc, SMN2 splice enh, NPC1 promoter act)
Cc1cc(NC2CCCCC2)nc(-n2nc(C)cc2C)n1	none (no result: FLuc modulator, ELG1 genotoxic, KinaseGlo FLuc, SMN2 splice enh)
O=C(Nc1ccc(CN2CCS(=O)(=O)CC2)cc1)c1ccc(F)cc1	none (no result: KinaseGlo FLuc, SMN2 splice enh)
COCCn1c(C)cc(C(=O)COC(=O)C2CC(=O)N(CCc3ccc(OC)c(OC)c3)C2)c1C (configuration not stated)	FLuc modulator 11µM (no result: KinaseGlo FLuc, SMN2 splice enh)
Cc1nn(C(=O)c2ccccc2)c(C)c1Sc1ccc(Cl)cc1	none (no result: Rab9 prom act, ELG1 genotoxic, KinaseGlo FLuc, NPC1 promoter act)
COC(=O)c1ccc(C2CC(=O)Nc3c2c(C)nn3-c2nc(C)cc(C)n2)cc1 (configuration not stated)	none (no result: Rab9 prom act, ELG1 genotoxic, KinaseGlo FLuc, SMN2 splice enh, NPC1 promoter act)
COc1cc2ccccc2cc1C(=O)Nc1ccc(C)cc1	FLuc modulator 3µM, ELG1 genotoxic inconclusive (no result: KinaseGlo FLuc, SMN2 splice enh)
CCN1C(=O)c2cccc3c(S(=O)(=O)Nc4ccccc4)ccc1c23	ELG1 genotoxic inconclusive, SMN2 splice enh 20µM
Cc1nn(C)cc1CNC(=O)Nc1ccc(Cl)c(Cl)c1	Rab9 prom act 2.51µM, FLuc modulator 23.9µM, ELG1 genotoxic 13µM, NPC1 promoter act 3.16µM
CCc1ccc2nc(N(CCN(CC)CC)C(=O)c3ccco3)sc2c1	none (no result: Rab9 prom act, ELG1 genotoxic, KinaseGlo FLuc, SMN2 splice enh, NPC1 promoter act)
N#Cc1cc2c(nc1SCC(=O)Nc1nccs1)CCCCC2	Rab9 prom act 0.28µM, FLuc modulator 0.67µM, ELG1 genotoxic 0.12µM, SMN2 splice enh 1µM, NPC1 promoter act 0.28µM
Clc1ccc(-n2ncc3c(NCC4CCCO4)ncnc32)cc1 (configuration not stated)	Rab9 prom act 0.447µM, FLuc modulator 1.69µM, ELG1 genotoxic inconclusive, SMN2 splice enh 5.01µM, NPC1 promoter act 0.631µM
Cc1nc2nc(SCC(=O)N(C)Cc3ccccc3)nn2c(C)c1Cc1ccccc1Cl	none (no result: Rab9 prom act, ELG1 genotoxic, KinaseGlo FLuc, NPC1 promoter act)
CSc1cccc(-n2nnc(-c3nsc(NC(=O)c4cccs4)n3)c2C)c1	FLuc modulator 2.7µM (no result: Rab9 prom act, ELG1 genotoxic, KinaseGlo FLuc, SMN2 splice enh, NPC1 promoter act)
CCOC(=O)c1sc(Nc2ccc(OCC)cc2)nc1C	FLuc modulator inconclusive (no result: SMN2 splice enh)
COc1cccc(CN2C(=O)c3ccccc3Sc3ccc(C(=O)N(C)Cc4ccccc4)cc32)c1	none (no result: Rab9 prom act, ELG1 genotoxic, KinaseGlo FLuc, NPC1 promoter act)
Cc1ccc(Nc2nc(-c3sc(C)nc3C)cs2)cc1	FLuc modulator 12µM (no result: KinaseGlo FLuc, SMN2 splice enh)
Clc1ccc(OCc2nnc(-c3ccccc3Br)o2)cc1	FLuc modulator inconclusive
C/C(=N\Nc1ncnc2sc(C)c(C)c12)c1ccccn1	FLuc modulator 5.4µM, ELG1 genotoxic inconclusive, NPC1 promoter act inconclusive (no result: KinaseGlo FLuc, SMN2 splice enh)
Cc1cccc(Cn2c(=O)n(-c3cc(C)cc(C)c3)c(=O)c3oc4ccccc4c32)c1	none (no result: Rab9 prom act, ELG1 genotoxic, KinaseGlo FLuc, SMN2 splice enh, NPC1 promoter act)
Cn1c(SCC(=O)c2ccccc2)nnc1-c1cccs1	Rab9 prom act 2.8µM, FLuc modulator 12µM, ELG1 genotoxic inconclusive, NPC1 promoter act 3.2µM (no result: KinaseGlo FLuc, SMN2 splice enh)
CCc1ccc(-c2cc(C(=O)NN3CCOCC3)c3ccccc3n2)s1	FLuc modulator 7.6µM

Assay outcomes: PubChem BioAssay, National Center for Advancing Translational Sciences (NCATS)
